Sampled rows, rich in hits. Any-hit rate of the full collection: about 19%.
HepG2 tox: counter-screen for TGF-b inhibitors: cytotoxicity in HepG2 cells | actives 0.76% (n = 410,000) | Potency, µM (series often up to 46.1 µM), actives largely listed as cytotoxic | HepG2 CAGA-GFP viability, ATP luminescence, 18 h
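CellTiter-Glo luminescence gave cytotoxicity after 18 hours at 37 degrees C. The cells were HepG2 CAGA-GFP in 1% FBS DMEM, stimulated with 500 pg/mL TGF-beta after compound addition. %Activity was normalised to no-cell wells (complete cell-killing) and DMSO (no toxicity), and curves were fitted and classified.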
TDP1 cell CPT: growth inhibition of DT40 Tdp1-/-;hTDP1 cells with camptothecin (screen for TDP1 inhibitors) | chicken DT40 Tdp1-/-;hTDP1 cells + 20 nM CPT, ATP luminescence, 48 h | Potency, µM (doses to about 46.2 µM), actives largely listed as inhibitors | AID 686979 | actives 12% (n = 420,000); also: nearly all actives have a fitted effect of over 55% in size
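Cell growth measured by CellTiter-Glo luminescence after a minimum 48 h, 37 C compound exposure with 20 nM CPT in Tdp1-knockout DT40 cells stably expressing hTDP1, seeded 400/well; qHTS titration format.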
TDP1 block: blocks human tyrosyl-DNA phosphodiesterase 1. actives 0.28% (n = 350,000). recombinant TDP1, AlphaScreen DNA substrate cleavage. Potency, µM (series often up to 130 µM), usual class: inhibitors. AID 485290; also: nearly all actives have a fitted effect of over 40% in size
Target sequence (Q9NUW8 whole entry, looked up): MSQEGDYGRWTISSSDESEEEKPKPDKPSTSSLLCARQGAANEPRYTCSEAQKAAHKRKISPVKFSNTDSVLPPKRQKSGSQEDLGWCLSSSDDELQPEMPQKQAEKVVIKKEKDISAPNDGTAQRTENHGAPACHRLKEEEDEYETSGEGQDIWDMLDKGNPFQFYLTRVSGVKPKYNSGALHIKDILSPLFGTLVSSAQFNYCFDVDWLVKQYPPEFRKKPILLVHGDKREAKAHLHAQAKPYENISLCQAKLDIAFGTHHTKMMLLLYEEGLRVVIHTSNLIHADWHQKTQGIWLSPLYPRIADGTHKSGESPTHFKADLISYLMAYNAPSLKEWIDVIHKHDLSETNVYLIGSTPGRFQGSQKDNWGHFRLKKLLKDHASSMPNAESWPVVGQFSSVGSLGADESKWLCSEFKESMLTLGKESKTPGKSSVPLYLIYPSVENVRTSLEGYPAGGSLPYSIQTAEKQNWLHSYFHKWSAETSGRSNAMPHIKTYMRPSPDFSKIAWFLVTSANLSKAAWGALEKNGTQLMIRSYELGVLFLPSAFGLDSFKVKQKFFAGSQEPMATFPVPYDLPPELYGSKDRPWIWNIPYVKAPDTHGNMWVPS
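E. coli-derived human Tdp1, 1 nM final. Cpd preinc 15 min RT; substrate 15 nM final, 5 min RT; AS bead mix 10 ug/ml final, 10 min RT. Signal loss = tyrosine-FITC cleavage. No-enzyme wells = max signal.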
TGFb inhibitor: inhibitors of TGF-b signaling. HepG2 CAGA-GFP TGF-b/SMAD3 reporter, GFP fluorescence, 18 h; TGF-beta stimulated, 500 pg/mL final. actives 1.2% (n = 410,000). Potency, µM (doses to about 46.1 µM), usual class: inhibitors. AID 588855; also: nearly all actives have a fitted effect of over 65% in size
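Inhibition of TGF-beta-driven CAGA-GFP reporter expression in HEPG2 cells is measured by cellular GFP fluorescence after 18 h stimulation with 500 pg/mL recombinant TGF-beta in 1% FBS medium at 37 degrees C.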
IL-1B inflam inh: inflammasome signaling inhibition, IL-1 beta readout; actives 4.7% (n = 360,000); activity change, % at 57.5 µM; THP-1 LPS/ATP IL-1B secretion, AlphaLISA, 16 h; hits give low values; in the data active = activity change below about -50%; inconclusive = mostly about -30% to -49%
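Secreted IL-1B measured by AlphaLISA bead assay after 16 h compound exposure of THP-1 cells; compounds (final up to 57.5 uM) added 1 h before LPS (250 ng/mL) and ATP (1.25 mM) stimulation; lower signal means less secretion.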
TDP1 cell noCPT: qHTS for Inhibitors of human tyrosyl-DNA phosphodiesterase 1 (TDP1): qHTS in cells in absence of CPT | DT40 Tdp1-/- hTDP1 cells, no CPT, ATP luminescence, 48 h | Potency, µM (top dose mostly 46.2 µM), usual class: inhibitors | actives 15% (n = 420,000) | AID 686978, 2013; also: nearly all actives have a fitted effect of over 55% in size
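DT40 Tdp1-/-;hTDP1 cells, no CPT (DMSO vehicle only), 400 cells/well; compounds pin-transferred; ≥48 hr, 37 °C; CellTiter-Glo 30 min RT dark, luminescence read.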
Large screens that a line does not name were inactive. Unless noted, calls follow the shape of the dose curve; as a rule, active = well fitted curve in the direction sought with a large enough effect; inconclusive = small, poorly fitted or top-dose-only effect, or another doubt; inactive = no such curve, though single readings can be large; an effect the other way counts as inactive or inconclusive.

Cc1ccc(S(=O)(=O)CC(=O)c2ccccc2)cc1	TGFb inhibitor inconclusive
Cc1cc(-c2ccccc2)nc(N(C)NC(=O)c2ccc(Cl)cc2)c1S(C)(=O)=O	TDP1 cell CPT 14.6µM, TDP1 cell noCPT 20.6µM
COc1cccc(/C=N/NC(=S)Nc2cccc(C(=O)O)c2)c1O	TDP1 cell CPT inconclusive
Oc1ccc(N2CCN(C(c3cccnc3)c3nnnn3Cc3ccccc3)CC2)cc1 (centres undefined)	TDP1 cell CPT inconclusive, TDP1 cell noCPT 18µM
COc1cccc(NC(=O)Nc2ccc3c(c2)N(C)C(=O)CS3)c1	TDP1 cell CPT inconclusive, IL-1B inflam inh inconclusive, TDP1 cell noCPT 21µM
O=c1cc(-c2ccccc2Cl)oc2c([N+](=O)[O-])c(O)cc(O)c12	TDP1 cell CPT 23µM, TGFb inhibitor 13µM, IL-1B inflam inh -74, TDP1 cell noCPT 26µM
COc1cc(C(=O)N2CCC(c3nc4ccccc4o3)CC2)cc(OC)c1OC	TDP1 cell CPT inconclusive (no result: IL-1B inflam inh)
CCc1n[nH]c(=S)n1/N=C/c1c(O)ccc2ccccc12	none (no result: TDP1 block)
CCN(CC)CCN(C(=O)c1ccc2c(c1)OCCO2)c1nc2cc3c(cc2s1)OCO3	none
Nc1ncnc2c1ncn2[C@@H]1O[C@H](CNCc2ccccc2)[C@@H](O)[C@H]1O	none
COc1cc(OC)cc(C(=O)Nc2ccc(S(=O)(=O)N3CCCCC3c3cccnc3)cc2)c1 (centres undefined)	TDP1 cell CPT inconclusive, TDP1 cell noCPT 26µM (no result: IL-1B inflam inh)
Cc1cc(Br)ccc1SCC(=O)OCC(O)=C(C#N)c1nc2ccccc2[nH]1	TDP1 cell CPT 4.6µM, IL-1B inflam inh -102, TDP1 cell noCPT 4.6µM (no result: TDP1 block)
CCOC(Cn1c(-c2ccc(OC)cc2)nc2ccccc21)OCC	TDP1 cell CPT 23µM, TDP1 cell noCPT 16µM
O=C(Nc1nc2ccccc2n1Cc1ccccc1)c1ccco1	TDP1 cell CPT 21µM, TDP1 cell noCPT 21µM
COc1ccc(C(=O)CC(=O)C(=O)Nc2ccccc2OC)cc1	TDP1 cell CPT inconclusive, TDP1 cell noCPT inconclusive (no result: TDP1 block)
CCC(=O)N1CCc2cc(Br)cc(S(=O)(=O)N3CCC(C(=O)Nc4ccccc4CC)CC3)c21	TDP1 cell CPT inconclusive, TDP1 cell noCPT inconclusive (no result: IL-1B inflam inh)
Cc1ccc(-n2ncc3c(=O)n(CC(=O)N4CCN(c5ccccc5)CC4)cnc32)cc1	none
O=C(N=C1SC2CS(=O)(=O)CC2N1c1ccc(Cl)c(Cl)c1)C1CCCO1 (centres undefined)	none
CSc1ccccc1OCc1cc(C(=O)N2CCN(c3ccccc3)CC2C)no1 (centres undefined)	TDP1 cell CPT inconclusive, TGFb inhibitor inconclusive, TDP1 cell noCPT inconclusive
CC1=C(C)/C(=N\OS(=O)(=O)c2ccccc2)C=CC1=O	HepG2 tox 14µM, TDP1 cell CPT 0.56µM, TGFb inhibitor inconclusive, IL-1B inflam inh -121, TDP1 cell noCPT 0.56µM
O=C(NCc1ccc2c(c1)OCO2)c1cc2n(n1)C(C(F)(F)F)CC(c1ccc3c(c1)OCO3)N2 (centres undefined)	TDP1 cell CPT inconclusive
CC(C)(C)c1ccc(NC(=S)NCc2cccnc2)cc1	TDP1 cell CPT inconclusive, TDP1 cell noCPT 14.6µM
COc1ccc(CCNC(=O)c2cc(-c3ccncc3)nc3c(Cl)cccc23)cc1OC	TDP1 cell CPT 21µM, TDP1 cell noCPT 21µM
Fc1ccc([C@@H]2Nc3ccccc3[C@@H]3C=CC[C@@H]32)cc1	TDP1 cell CPT inconclusive, TDP1 cell noCPT inconclusive (no result: TDP1 block, IL-1B inflam inh)
CCSc1nnc2c(n1)OC(CC)N(C(C)=O)c1ccccc1-2 (centres undefined)	none (no result: TDP1 cell CPT, TDP1 block, IL-1B inflam inh, TDP1 cell noCPT)
COc1ccc(C2CC(=O)c3c([nH]c(C(=O)OCCOc4ccccc4)c3C)C2)cc1OC (centres undefined)	TDP1 cell CPT inconclusive, TGFb inhibitor inconclusive, TDP1 cell noCPT inconclusive (no result: IL-1B inflam inh)
Nc1ccccc1C#CC(=O)c1ccccc1	TDP1 cell CPT 1.3µM, TGFb inhibitor 3.5µM, IL-1B inflam inh -102, TDP1 cell noCPT inconclusive (no result: TDP1 block)
COc1cc(OC)c(OC)cc1/C=N/Nc1ncnc2c1[nH]c1ccccc12	TDP1 cell noCPT inconclusive
COc1ccc(C(CNC(=O)c2cccc(S(=O)(=O)N3CCCC(C)C3)c2)N(C)C)cc1 (centres undefined)	TDP1 cell CPT inconclusive, IL-1B inflam inh -55
CCNC(=O)/C=C/c1cccc(Br)c1	TDP1 cell noCPT inconclusive (no result: HepG2 tox, TDP1 block, TGFb inhibitor, IL-1B inflam inh)
CCCCCCSc1ccc(-c2nc3ccc(Cl)cn3c2NCCCC)cc1OC	TDP1 cell CPT inconclusive, TGFb inhibitor inconclusive, TDP1 cell noCPT inconclusive
CCN(C(=O)Cn1cc(S(=O)(=O)Cc2ccccc2Cl)c2ccccc21)c1ccccc1	TDP1 cell CPT 16.4µM, TDP1 cell noCPT 23.1µM (no result: IL-1B inflam inh)
COC(=O)Cc1c(C)c2cc3c(c(C)c2oc1=O)OCN(CCc1ccccc1F)C3	TDP1 cell CPT inconclusive, TDP1 cell noCPT inconclusive (no result: IL-1B inflam inh)
CCOC(=O)N1CCN(c2c(N3CCN(c4cccc(C(F)(F)F)c4)CC3)c(=O)c2=O)CC1	none
COc1ccc(Cl)cc1NC(=O)CN(C)CC(=O)N(CC(C)C)c1c(N)n(CC(C)C)c(=O)[nH]c1=O	none
Cc1cc(C)c2c(=O)n(CC(=O)N3CCC(N4CCCCC4)CC3)sc2n1	TDP1 cell CPT 14.6µM, TDP1 cell noCPT 14.6µM
COc1ccc(NC(=O)c2cccc(N3C(=O)C4C5C=CC(C6CC56)C4C3=O)c2)c(OC)c1 (centres undefined)	TDP1 cell CPT inconclusive, TDP1 cell noCPT inconclusive
O=C(O)C1CCC[C@@H]2[C@@H]3CC(CN12)[C@@H]1CCCCN1C3 (some centres undefined)	none (no result: HepG2 tox, TGFb inhibitor, IL-1B inflam inh)
CC(C)n1nccc1NC(=O)Nc1ccccc1	TDP1 cell noCPT inconclusive
c1ccc(-c2ccccc2OCCCCN2CCCCC2)cc1	TDP1 cell CPT inconclusive, IL-1B inflam inh -63, TDP1 cell noCPT 16µM
C=CCOC(=O)C1=C[C@H](c2ccc(C(F)(F)F)cc2)[C@@H](CCCO)[C@H](OCC)O1	TDP1 cell CPT 23.1µM, TDP1 cell noCPT inconclusive
CCC(C)(C(=O)NC1CCCCC1)N(Cc1ccco1)C(=O)c1ccc2c(c1)OCO2 (centres undefined)	TDP1 cell CPT 12µM, TDP1 cell noCPT 8.2µM
COCCNC(=S)NCc1ccc2[nH]c3c(c2c1)CCCC3	none
CCCCN(CCCNC(=O)c1cc(Nc2cccc(SC)c2)nc2ccccc12)Cc1ccccc1	HepG2 tox 13µM, TDP1 cell CPT 6.5µM, TGFb inhibitor 16µM, TDP1 cell noCPT 4.1µM (no result: IL-1B inflam inh)
CC1=C(c2ccc(C)c(C)c2)S(=O)(=O)N=C1N1CCC(C(=O)NCc2ccc(Cl)cc2)CC1	TDP1 cell CPT inconclusive, TGFb inhibitor inconclusive, TDP1 cell noCPT inconclusive (no result: IL-1B inflam inh)
NS(=O)(=O)c1ccc(CCNCc2cc(Br)ccc2OCc2ccccc2)cc1	TDP1 cell CPT 14.6µM, TGFb inhibitor inconclusive, IL-1B inflam inh -54.0, TDP1 cell noCPT 11.6µM
O=S(=O)(c1ccc2ccccc2c1)n1nc(-c2ccco2)nc1NCc1ccc(F)cc1	none (no result: IL-1B inflam inh)
